Measured values taken from PMC4336329 (PLoS ONE, 2015).
Hit rate of the full screen: of about 310,000 compounds, about 14,000 (4.5%) showed an effect of 50% or more. The effect is printed as a negative number. The full list was thinned out, with strong results kept by preference.

Molecular target: human ether-à-go-go-related gene (hERG) potassium channel (human, UniProt Q12809)
Test: primary screen, population patch clamp on CHO cells stably expressing hERG; higher = less effect of the substance
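Further: peak tail current of the secondary pulse compared with the same well before compound.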

human ether-à-go-go-related gene (hERG) potassium channel, sequence (Q12809 whole entry, looked up): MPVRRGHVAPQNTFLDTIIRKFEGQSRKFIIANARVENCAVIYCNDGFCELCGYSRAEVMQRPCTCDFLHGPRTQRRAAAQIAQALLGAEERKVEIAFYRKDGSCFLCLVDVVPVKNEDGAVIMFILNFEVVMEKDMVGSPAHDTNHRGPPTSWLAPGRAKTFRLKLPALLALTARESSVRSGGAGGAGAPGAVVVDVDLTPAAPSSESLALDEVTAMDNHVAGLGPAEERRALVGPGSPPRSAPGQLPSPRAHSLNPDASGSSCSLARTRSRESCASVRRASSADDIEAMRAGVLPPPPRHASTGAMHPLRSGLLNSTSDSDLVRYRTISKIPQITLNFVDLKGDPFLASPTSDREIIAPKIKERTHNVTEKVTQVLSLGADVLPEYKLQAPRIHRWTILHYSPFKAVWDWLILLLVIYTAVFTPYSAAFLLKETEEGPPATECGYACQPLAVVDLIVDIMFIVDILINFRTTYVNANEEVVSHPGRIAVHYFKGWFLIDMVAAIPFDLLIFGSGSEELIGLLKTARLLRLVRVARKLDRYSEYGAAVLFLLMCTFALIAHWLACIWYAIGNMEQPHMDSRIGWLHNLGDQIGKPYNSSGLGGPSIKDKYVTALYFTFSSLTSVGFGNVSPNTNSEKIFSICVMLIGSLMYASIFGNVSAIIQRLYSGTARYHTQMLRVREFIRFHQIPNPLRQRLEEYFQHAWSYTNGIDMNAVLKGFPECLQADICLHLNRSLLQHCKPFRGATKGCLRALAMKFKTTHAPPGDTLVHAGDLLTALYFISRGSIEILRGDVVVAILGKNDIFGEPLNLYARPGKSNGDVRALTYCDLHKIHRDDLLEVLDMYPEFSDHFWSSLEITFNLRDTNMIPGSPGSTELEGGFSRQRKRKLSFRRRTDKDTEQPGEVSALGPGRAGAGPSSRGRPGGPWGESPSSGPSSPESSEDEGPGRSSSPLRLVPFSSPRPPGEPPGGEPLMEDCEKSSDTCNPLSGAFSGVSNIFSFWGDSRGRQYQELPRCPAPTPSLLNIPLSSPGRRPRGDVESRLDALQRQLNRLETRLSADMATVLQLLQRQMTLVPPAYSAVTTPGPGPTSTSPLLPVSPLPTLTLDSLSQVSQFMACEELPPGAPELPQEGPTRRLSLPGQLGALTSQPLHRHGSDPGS

SMILES | hERG current change (%, negative = inhibition) at 10uM [%]
CC(C)C[C@H](NC(=O)C1CC(=O)N(c2ccc3c(c2)OCO3)C1)C(=O)NC1CCCC1 (stereo partly shown) | -0.704
Cc1ccc(SCC(=O)OCC(=O)NC2CCCCCCC2)cc1 | -4.33
COC(=O)c1cc2ccsc2n1CC(=O)NCC1CCCO1 (stereo not shown) | 10.6
COc1cc2nc(N(CCCN(C)C)C(=O)c3ccc(S(=O)(=O)N4CCc5ccccc5C4)cc3)sc2cc1OC.Cl | -9.41
CCOC(=O)C1(CCOc2ccccc2)CCN(CC(O)CO)CC1 (stereo not shown) | -26.9
COCC(=O)N(C)c1nnc(-c2ccc([N+](=O)[O-])cc2)s1 | 6.65
OCC1(CCc2ccccc2)CCN(Cc2ccc3nsnc3c2)CC1 | -77.7
O=C(CCc1nnc(Cc2ccc(-c3ccccc3)cc2)o1)NCC1CC1 | -4.72
CCOC(=O)N1CCC(N2C(=O)c3ccccc3C2Nc2c(C)cccc2C)CC1 (stereo not shown) | -75.1
COc1cccc(CNCCc2c[nH]c3ccccc23)c1OCc1ccccc1F.Cl | -55.8
COc1ccccc1C(CNC(=O)c1cccc(S(=O)(=O)Nc2ccc(C)cc2)c1)N(C)C (stereo not shown) | -8.39
Cc1ccc(C)c(S(=O)(=O)N2CCN(CC(=O)Nc3ccc4c(c3)OCCO4)CC2)c1 | -13.9
CC1CCN(S(=O)(=O)c2ccc3c(c2)N(CC(=O)NCCCN2CCCCC2C)C(=O)CS3)CC1 (stereo not shown) | 0.668
O=C1Nc2ccccc2/C1=C/c1cnc(-c2ccccc2)[nH]1 | 26.2
CC(C)C[C@@H](CSc1ccc(Br)cc1)N1CCN(C)CCC1=O | -64.7
CCCCOc1ccc(NC(=O)CN2CCN(C(=O)OCC)CC2)cc1.Cl | -28.6
Nc1nc(Nc2ccccc2F)nc(N2CCCC2)c1[N+](=O)[O-] | 4.5
CN(C)CCCN(C(=O)c1ccc(Cl)s1)c1nc2cc3c(cc2s1)OCO3 | -69
CC(C)Sc1nc2ccccc2n2cnnc12 | -6.25
C=CCn1c(CNC(=O)c2cccs2)nnc1SCC(=O)c1ccc(Br)cc1 | -19.3
CCN1CCN(c2ccc(S(=O)(=O)N3CCCCC3)cc2NC(=O)c2ccccc2)CC1 | -46
O=C(NC1CCN(C(=S)NCc2ccco2)CC1)NC12CC3CC(CC(C3)C1)C2 | 5.73

SMILES | hERG current change (%, negative = inhibition) at 10uM [%]
O=C(Cc1ccccn1)c1ccccc1 | 30.3
Nc1cc(=O)[nH]c(SCc2csc(-c3ccccc3)n2)n1 | -3.63
Cc1cc(=O)n(Cc2ccccc2)c2ccccc12 | 4.79
O=C(Nc1ccc2c(c1)OCO2)C1CC1(Cl)Cl (stereo not shown) | 3.77
COC(=O)c1c(S(C)(=O)=O)nc(-c2ccccc2)[nH]c1=O | -2.13
COc1ccc(/C=C/C(=O)c2ccccc2O)cc1CN1CCOCC1 | -17.7
CCOC(=O)N1CCN(c2c(N3CCN(C(=O)OCC)CC3)c(=O)c2=O)CC1 | -29.1
COc1ccccc1N1CCN(CC(O)COCc2cccs2)CC1.Cl (stereo not shown) | -19.8
COc1ccccc1NC(=O)CN1C(=O)NC(CC(C)C)C1=O (stereo not shown) | 4.37
O=C(c1cc([N+](=O)[O-])cc([N+](=O)[O-])c1)N1CCN(C(=O)c2ccco2)CC1 | -65.3
OCCC1CN(Cc2cnc(-c3ccccc3)s2)CCN1Cc1ccccc1 (stereo not shown) | -57.5
COc1ccccc1N1CCN(C2CCCN(C(=O)c3cccc(-c4ccco4)c3)C2)CC1 (stereo not shown) | -36.1
O=C(C1CC1)N1N=C(c2ccc(Cl)cc2)CC1(O)C(F)(F)F (stereo not shown) | -0.113
O=C(Cc1ccccc1)N1CCN(S(=O)(=O)c2ccc([N+](=O)[O-])cc2)CC1 | -64
CCOC(=O)CC(=O)CSc1ccc2nnc(-c3ccccc3)n2n1 | -71.7
Cc1cccc(N=C2NN=C(c3ccccc3F)CS2)c1C | 41.8
NC(=O)Cn1cc(C(=O)C(=O)N2CCOCC2)c2ccccc21 | 1.6
CCc1cc(=O)oc2c(CN3CCN(C)CC3)c(O)ccc12 | 8.25
O=C(CN1CCC(C(=O)c2ccc(F)cc2)CC1)Nc1ccccc1 | -29.7
CCSc1nnc(NC(=O)Cc2ccccc2OC)s1 | 13
CCOc1ccc(S(=O)(=O)N2CCOCC2)cc1NC(=O)CSCc1c(C)noc1C | -17.3
CCN(CC)S(=O)(=O)c1ccc2c(c1)c(=O)c(C(=O)NCCc1ccccc1)cn2C | -0.204

SMILES | hERG current change (%, negative = inhibition) at 10uM [%]
CCOC(=O)N1CCN(CC(=O)Nc2ccc(Oc3ccccc3)cc2)CC1 | -50.1
CC1CC(C)CN(CCCNC(=O)Cc2c(C(=O)O)n(C)c3ccccc23)C1 (stereo not shown) | -15.9
O=C(CN1CCOCC1)Nc1ccc(OCc2ccccc2)cc1 | -21.3
O=C(O)c1cn(-c2ccccc2)nc1-c1cccnc1 | -1.94
CC1=C(OC(=O)C(C)(C)C)C(C)(C)C(c2ccccc2)OC1=O (stereo not shown) | -13.4
CCN(CC)Cc1c(C(=O)N/N=C/c2ccco2)nnn1-c1nonc1N | -14.3
O=[N+]([O-])c1ccc2c(OCc3nnc(-c4ccccc4Br)o3)ncnc2c1 | -74.1
Nc1nc2c(nc(SCc3ccccc3Br)n2C2OC(CO)C(O)C2O)c(=O)[nH]1 (stereo not shown) | 34.9
S=C(Nc1ccccc1Cl)N(CCN1CCCCC1)Cc1ccco1 | -42.3
CCC(CO)NCc1ccc(OCC(=O)Nc2cccc(C(F)(F)F)c2)c(OC)c1 (stereo not shown) | -43.6
Cc1ccc(NC(=O)c2cc([N+](=O)[O-])ccc2N2CCCC2)cc1 | -0.291
O=C(c1cc(-c2ccc(Cl)cc2)n(-c2cc(Cl)ccc2Cl)n1)N1CCOCC1 | -68.9
COc1ccc(N2CCN(C(=O)CCc3nnc4ccc(N5CCC(C)CC5)nn34)CC2)cc1 | -66.1
CSc1cccc(NS(=O)(=O)c2ccc(-c3coc(C)n3)cc2)c1 | 22.6
CN(C)CCCN(C(=O)c1ccc(S(=O)(=O)N2CCc3ccccc32)cc1)c1nc2ccc(Cl)cc2s1.Cl | 10.5
COc1ccc(OC)c(CN2CCCC(C(=O)N3CCCCC3)C2)c1.O=C(O)C(=O)O (stereo not shown) | -32.1
CCn1ncc(-c2ccnc3cc(C(=O)O)nn23)c1C | 12.6
CCN(CC)C(=O)c1ccc(S(=O)(=O)NCc2cccnc2)cc1 | 13.9
Cc1ccc(O)c(C(=O)c2cnc3onc(-c4ccc(F)cc4)c3c2)c1 | 4.58
CC[n+]1ccc(/C=C/c2c[nH]c3ccccc23)cc1.[Cl-] | -6.54
O=C(NCC(=O)N1CCCC1C(=O)O)OC1CCCCC1 (stereo not shown) | -6.8
CCOC(=O)CCCCCNC(=O)c1c(O)[nH]c(=O)[nH]c1=O | 17.7

SMILES | hERG current change (%, negative = inhibition) at 10uM [%]
Cc1ccc2nc3c(cc(C(=O)NCCN4CCOCC4)c(=N)n3CCCN3CCOCC3)c(=O)n2c1 | -7.16
CCCNC(=O)CSc1nc2ccccc2c(=O)n1CCC | 3.3
C=CCc1cccc(/C=N/NC(=O)c2ccccc2Br)c1O | -50.2
Cc1cccc(/C=C2/Sc3ccc(C(=O)NCCN4CCCC4)cc3NC2=O)c1 | -54.7
O=C(Cn1ncc2c([nH]c3ccccc32)c1=O)Nc1cccnc1 | 10.3
COc1cc(/C=N/NC(=O)CNC(=O)c2ccco2)ccc1O | 7.95
Cc1c(C(=O)N2CCN(C(=O)c3ccco3)CC2)sc2nc(-c3ccc(F)cc3)cn12 | -76.9
COc1ccc(/C=C2\CCc3ccccc3C2=O)cc1CN1CCOCC1 | -33.6
COC(=O)c1ccccc1NC(=O)CN1CCC(C)CC1 | 9.3
CCCN1CCCc2ccccc21.Cl | 7.61
Cc1cccc(NC(=O)CSCC(=O)Nc2cc(Cl)ccc2N2CCOCC2)c1 | -31
CCN(CC)C(=O)c1ccc(NC(=O)Cn2nc(C)c3ccccc3c2=O)cc1 | -10.3
COc1ccc(S(=O)(=O)N(C)c2ccc(C(=O)Nc3ccccc3C(=O)N3CCOCC3)cc2)cc1 | -6.94
O=C(COC(=O)/C=C/c1ccc(Cl)cc1Cl)Nc1cc(C(F)(F)F)ccc1N1CCOCC1 | 8.56
O=C(CN1CCCCC1)Nc1ccccc1-c1ccccc1 | -9.07
Cc1ccc(-n2[nH]c(C)c(C=Nc3ccc(S(=O)(=O)Nc4nccs4)cc3)c2=O)c(C)c1 | -35
CN(C)CCCCOc1cccc(Br)c1.O=C(O)C(=O)O | -23.7
C=CCN(Cc1ccc(Cl)s1)C(=O)CNC(=O)CNC(=O)c1ccc(Cl)cc1Cl | -70.6
CCOC(=O)c1cnc2c(C)cccc2c1Nc1cccc(C(=O)O)c1.Cl | -8.37
Cc1cc(C)cc(-n2ncc3c2CCCC3NC(=O)C2CCC2)c1 (stereo not shown) | -76
Cn1cnc2c1c(=O)n(Cc1cccc(F)c1)c(=O)n2C | 12
O=C1N(Cc2cccc(Cl)c2)C[C@@H]2C[C@@H](c3cccc4ncccc34)N3CCC[C@@]123 | -48.8
